# Source: the supplement of paper PMC10515830
# Counter-ions that a name gives are not always drawn.
# Experiments:
# Settings in all cases: 10 µM; exposure time 6 h
# [1] = tested on: Danio rerio larvae (5 dpf); test: difference in excitability vs DMSO (percentage points); higher = more excitable than DMSO
# How it was run: (§1)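 Library compounds were tested at 10 µM final in 100 µL egg water on wild-type 5 dpf zebrafish larvae in 96-well plates for 6 h, with 48 larvae per compound. After 3 h, plates at 28.5 ℃ were imaged every 6 s during a 3-h run of moving lines and 100 ms, 400Hz tones. Behaviours were quantified by Z-LaP Tracker and reported as the compound mean less the vehicle control mean, in percentage points.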
# [2] = tested on: Danio rerio larvae (5 dpf); test: difference in startle response vs DMSO (percentage points); higher = stronger startle than DMSO
# How it was run: as §1
# [3] = tested on: Danio rerio larvae (5 dpf); test: difference in activity during first hour vs DMSO (percentage points); higher = more activity than DMSO
# How it was run: as §1
# [4] = tested on: Danio rerio larvae (5 dpf); test: difference in habituation to acoustic stimuli vs DMSO (percentage points); higher = more habituation than DMSO
# How it was run: as §1
# [5] = tested on: Danio rerio larvae (5 dpf); test: difference in combined optomotor response to red, green and blue moving lines vs DMSO (percentage points); higher = stronger optomotor response than DMSO
# How it was run: as §1
Compound,difference in excitability [1],difference in startle response [2],difference in activity during first hour [3],difference in habituation to acoustic stimuli [4],difference [5]
CC#C[C@]1(O)CC[C@H]2[C@@H]3CCC4=CC(=O)CCC4=C3[C@@H](c3ccc(N(C)C)cc3)C[C@@]21C [Mifepristone],10.2,-2.97,-9.36,0.759,4.72
CN(C)CCOC(=O)C(c1ccccc1)C1(O)CCCC1 (stereo not given) [Cyclopentolate (hydrochloride)],-10.4,-4.29,-7.59,-2.76,-2.74
CCOc1ccccc1OCCN[C@H](C)Cc1ccc(OC)c(S(N)(=O)=O)c1 [Tamsulosin (hydrochloride)],25.5,3.47,-3.28,1.9,1.52
CC1(C)S[C@@H]2[C@H](NC(=O)[C@H](N)c3ccc(O)cc3)C(=O)N2[C@H]1C(=O)O [Amoxicillin (hydrate)],2.37,8.42,13.1,5.1,8.79
CNCCCC12CCC(c3ccccc31)c1ccccc12 [Maprotiline (hydrochloride)],-2.87,5.37,-7.95,0.965,2.3
CN1CCC[C@@H]1CCO[C@](C)(c1ccccc1)c1ccc(Cl)cc1 [Clemastine (fumarate)],26.5,-6.88,-0.468,-2.97,6.17
CCCNCC(O)COc1ccccc1C(=O)CCc1ccccc1 (stereo not given) [Propafenone (hydrochloride)],14.4,-3.28,8.84,0.424,6.51
CC1(C)O[C@@H]2C[C@H]3[C@@H]4CCC5=CC(=O)CC[C@]5(C)[C@@]4(F)[C@@H](O)C[C@]3(C)[C@]2(C(=O)CCl)O1 [Halcinonide],-1.92,2.79,7.26,9.28,6.48
CNC(=O)c1cc(Oc2ccc(NC(=O)Nc3ccc(Cl)c(C(F)(F)F)c3)c(F)c2)ccn1 [Regorafenib],20.9,-2.66,-3.38,-6.09,1.15
C[C@@H]1C[C@H]2[C@@H]3CCC4=CC(=O)C=C[C@]4(C)[C@@]3(F)[C@@H](O)C[C@]2(C)[C@H]1C(=O)CO [Desoximetasone],2.03,4.16,-4.98,2.48,0.705
CCCCCCOC(=O)CCC(=O)CN [Hexaminolevulinate (hydrochloride)],5.6,3.54,2.02,7.86,2.47
NCCC(O)(P(=O)(O)O)P(=O)(O)O [Pamidronate (sodium salt)],9.47,4.04,-2.6,-0.604,2.29
Nc1ccn(C[C@@H](CO)OCP(=O)(O)O)c(=O)n1 [Cidofovir],-2.11,-1.31,-7.68,-3.35,-5.67
CCc1cc2c(cc1CC)CC(NC[C@H](O)c1ccc(O)c3[nH]c(=O)ccc13)C2 [Indacaterol],-0.786,4.28,-1.22,3.2,-2.46
CC(C)(C(=O)c1cccnc1)c1cccnc1 [Metyrapone],1.48,5.62,-0.661,1.75,4.5
CCCCc1ncc(/C=C(\Cc2cccs2)C(=O)O)n1Cc1ccc(C(=O)O)cc1 [Eprosartan (mesylate)],7.16,-7.77,-8.19,-4.96,5.89
C[C@H]1C[C@@H]2[C@H]([C@@H](O)C[C@@]3(C)[C@H]2CC[C@]3(O)C(=O)CO)[C@@]2(C)C=CC(=O)C=C12 [Methylprednisolone],2.35,0.227,10.3,-3.19,9.29
CN(C)CC[C@@H](c1ccc(Cl)cc1)c1ccccn1 [Dexchlorpheniramine (maleate)],5.44,3.98,-18.8,1.79,-3.17
CC[C@H]1OC(=O)[C@H](C)[C@@H](O[C@H]2C[C@@](C)(OC)[C@@H](O)[C@H](C)O2)[C@H](C)[C@@H](O[C@@H]2O[C@H](C)C[C@H](N(C)C)[C@H]2O)[C@](C)(O)C[C@@H](C)CN(C)[C@H](C)[C@@H](O)[C@]1(C)O [Azithromycin],19.6,2.02,-4.37,-3.98,-0.0441
C[n+]1ccccc1/C=N/O [Pralidoxime (chloride)],1.97,-3.28,6.01,2.57,1.74
CN1C(=O)CC(C)(c2ccccc2)C1=O (stereo not given) [Methsuximide],-3.21,8.76,7.45,4.76,10.3
CON(C)Cc1ccc(O)c2c1C[C@H]1C[C@H]3[C@H](N(C)C)C(=O)C(C(N)=O)=C(O)[C@@]3(O)C(=O)C1=C2O,-1.28,-2.07,7.53,4.95,0.0321
CC(C)N(CCCCOCC(=O)NS(C)(=O)=O)c1cnc(-c2ccccc2)c(-c2ccccc2)n1,11.4,6.8,-3.12,5.08,2.84
COc1ccc2cc(CCC(C)=O)ccc2c1 [Nabumetone],0.732,-0.884,1.19,-1.53,0.192

Compound,difference in excitability [1],difference in startle response [2],difference in activity during first hour [3],difference in habituation to acoustic stimuli [4],difference [5]
CC(C)CN(C[C@@H](OP(=O)(O)O)[C@H](Cc1ccccc1)NC(=O)O[C@H]1CCOC1)S(=O)(=O)c1ccc(N)cc1 [Fosamprenavir (calcium salt)],0.179,4.76,22.4,-2.19,5.16
FCOC(C(F)(F)F)C(F)(F)F [Sevoflurane],-1.7,2.93,0.0224,4.17,-3.43
CNC(=C[N+](=O)[O-])NCCSCc1ccc(CN(C)C)o1 [Ranitidine (hydrochloride)],-1.03,4.48,11.1,0.164,7.87
Cn1ccnc1S [Methimazole],-1.48,3.48,-0.609,0.155,3.45
CC(C)(C)NC(=O)[C@@H]1CN(Cc2cccnc2)CCN1C[C@@H](O)C[C@@H](Cc1ccccc1)C(=O)N[C@H]1c2ccccc2C[C@H]1O [Indinavir (sulfate)],-11.9,-2.27,1.38,11.2,-0.405
CN(C)CCC=C1c2ccccc2COc2ccccc21 [Doxepin (hydrochloride)],9.9,-1.02,0.133,2.48,4.43
Cc1cc(C)cc(OCC2CNC(=O)O2)c1 (stereo not given) [Metaxalone],8.24,-0.153,0.609,5.03,10.1
C[C@H]1[C@H](NC(=O)/C(=N\OC(C)(C)C(=O)O)c2csc(N)n2)C(=O)N1S(=O)(=O)O [Aztreonam],-7.88,8.41,8.84,5.95,-0.4
C[C@](N)(Cc1ccc(O)cc1)C(=O)O [Metyrosine],0.523,8.55,-8.67,12.3,-4.59
COc1cc(C)c(/C=C/C(C)=C/C=C/C(C)=C/C(=O)O)c(C)c1C [Acitretin],6.34,-12.5,50.6,-15.4,-20.9
CC(=O)OCC(=O)[C@@]1(O)CC[C@H]2[C@@H]3CCC4=CC(=O)CC[C@]4(C)[C@H]3C(=O)C[C@@]21C [Cortisone Acetate],2.07,-1.29,1.26,3.11,-0.38
CC(C)NCC(O)COc1ccc(COCCOC(C)C)cc1 (stereo not given) [Bisoprolol (hemifumarate)],2.44,8.3,0.00157,3.42,-3.86
CCCCNc1cc(C(=O)O)cc(S(N)(=O)=O)c1Oc1ccccc1 [Bumetanide],5.57,-2.75,5.52,-3.24,3.54
CCOC(=O)C1=C(C)NC(C)=C(C(=O)OC)C1c1cccc(Cl)c1Cl (racemic) [(±)-Felodipine],0.706,-2.36,-22.2,-10.8,-16.5
CC(=O)[C@H]1CC[C@H]2[C@@H]3CCC4=CC(=O)CC[C@]4(C)[C@H]3CC[C@]12C [Progesterone],3.92,-7.45,-21.2,-12.3,-17.3
Cc1ccc(Nc2nccc(N(C)c3ccc4c(C)n(C)nc4c3)n2)cc1S(N)(=O)=O [Pazopanib],3.47,-4.32,-7.88,0.185,1.79
CN/C(=N\CCSCc1nc[nH]c1C)NC#N [Cimetidine],-1.49,2.86,11.1,4.18,8.46
COc1cc(Nc2ncc(F)c(Nc3ccc4c(n3)N(COP(=O)(O)O)C(=O)C(C)(C)O4)n2)cc(OC)c1OC [R788 (sodium salt)],4.23,4.11,7.65,-1.65,2.43
CC(=O)OCC(=O)[C@@]12N=C(C)O[C@@H]1C[C@H]1[C@@H]3CCC4=CC(=O)C=C[C@]4(C)[C@H]3[C@@H](O)C[C@@]12C [Deflazacort],13.1,3.69,-3.59,-1.6,13.9
CCOCCn1c(N2CCCN(C)CC2)nc2ccccc21 [Emedastine (fumarate)],5.25,8.02,5.05,0.658,-3.97
Cc1c(O)cccc1C(=O)N[C@@H](CSc1ccccc1)[C@H](O)CN1C[C@H]2CCCC[C@H]2C[C@H]1C(=O)NC(C)(C)C [Nelfinavir (mesylate)],17.7,0.499,-23,2.82,-10.2
Cc1cc(Nc2ncc(Cl)c(Nc3ccccc3S(=O)(=O)C(C)C)n2)c(OC(C)C)cc1C1CCNCC1 [Ceritinib],23.6,-3.09,-7.86,-6.25,-1.6
OC(CNCC(O)C1CCc2cc(F)ccc2O1)C1CCc2cc(F)ccc2O1 (stereo not given) [Nebivolol (hydrochloride)],9.49,-4.14,2.55,-2.7,-10.6
